Experimental data reported in PubChem BioAssay (EPA / NIEHS).
Where “and” joins values, the source holds several entries; their conditions need not be identical. Equal entries are not always repeated. Records with an inconclusive call do not appear. Some structures have more than one record in an assay (separate samples or runs), and their calls can disagree. Calls of active or inactive are those of the source. Rule for the calls, unless noted: active = hit-call score of the fitted dose curve at least 0.9, where 1 is the maximum; inactive = score below 0.9.

Assays:
[1] = read-out: Interleukin-8 (IL8), CXCL8 (gene 3576); assay: BSK_3C_IL8: BioMAP Diversity Plus: 3C Assay for Interleukin-8 (IL8) Biomarker Activity (AID 2283020); conditions: primary human endothelial cells (HUVEC); actives raise or lower the signal
How it was run: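 Endothelial primary cells of human umbilical vein origin are dosed with chemical; after 24 h the IL-8 biomarker is measured by ELISA, and concentration–response is fitted in both directions versus DMSO.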

[2] = read-out: Monokine induced gamma interferon (MIG), CXCL9 (gene 4283); assay: BSK_3C_MIG: BioMAP Diversity Plus: 3C Assay for Monokine induced gamma interferon (MIG) Biomarker Activity (AID 2283021); conditions: primary human endothelial cells (HUVEC); actives raise or lower the signal
How it was run: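 Endothelial primary cells (human umbilical vein) are dosed with test chemical in the 3C system. MIG levels are measured by ELISA at 24 h and fitted in both directions relative to DMSO.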

[3] = target: human Vitamin D Receptor (VDR), VDR (gene 7421) (UniProt P11473); assay: ATG_VDR_TRANS: Attagene TRANS-FACTORIAL HepG2 Assay for human Vitamin D Receptor (VDR) (AID 2283022; active = hit-call score of the fitted dose curve at least 0.9, where 1 is the maximum)
Sequence of human Vitamin D Receptor (VDR), VDR (gene 7421) (P11473 whole entry, looked up, the tested form may be a part): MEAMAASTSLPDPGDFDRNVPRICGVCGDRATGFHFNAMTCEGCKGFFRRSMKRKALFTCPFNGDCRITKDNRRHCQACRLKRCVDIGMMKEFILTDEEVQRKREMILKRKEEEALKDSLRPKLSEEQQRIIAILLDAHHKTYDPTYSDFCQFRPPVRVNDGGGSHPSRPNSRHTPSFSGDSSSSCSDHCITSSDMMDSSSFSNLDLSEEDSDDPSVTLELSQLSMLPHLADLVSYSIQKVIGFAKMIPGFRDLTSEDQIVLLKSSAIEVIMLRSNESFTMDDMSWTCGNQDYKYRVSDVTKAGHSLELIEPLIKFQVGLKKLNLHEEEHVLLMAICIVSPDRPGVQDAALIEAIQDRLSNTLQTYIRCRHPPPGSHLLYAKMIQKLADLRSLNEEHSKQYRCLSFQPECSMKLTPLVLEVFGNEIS
How it was run: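 HepG2 cells were transiently transfected with multiple GAL4-UAS reporter units, so signal reflects exogenous chimeric receptor-Gal4 activity. After 24 h compound exposure, reporter mRNA was measured by RT-PCR, fluorescent labelling and capillary electrophoresis, fitted for gain of signal versus DMSO.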

[4] = BSK_3C_SRB: Viability Assessment in the BioMAP Diversity Plus: 3C Assay (AID 2283023); conditions: primary human endothelial cells (HUVEC);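 note: fitted both ways against DMSO so a hit may be signal rise or drop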
How it was run: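 Primary human umbilical vein endothelial cells in the 3C system were read 24 h after compound dosing. Total protein was stained with 0.1% sulforhodamine B after 10% TCA fixation and read at 560 nm, with bidirectional fitting against DMSO as baseline.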

[5] = BSK_3C_Vis: BioMAP Diversity Plus: 3C Assay for Morphology Visualization (AID 2283025); conditions: primary human endothelial cells (HUVEC);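 note: fitted both ways so gain or loss versus DMSO counts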
How it was run: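 Morphology read by light microscopy serves as a background control for the multiplexed 3C assay in human umbilical vein endothelial cells, taken 24 h after dosing, with DMSO as the negative control and bidirectional curve fitting.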

[6] = BSK_4H_SRB: Viability Assessment in the BioMAP Diversity Plus: 4H Assay (AID 2283027); conditions: primary human endothelial cells (HUVEC);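 note: cells exposed to compound for 24 h before staining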
How it was run: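 HUVEC, 24 h post-dose; 10% TCA fix, 0.1% SRB stain, A560 nm. Total protein = overt cytotoxicity, parallel to biomarker read. Bidirectional fit vs DMSO baseline.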

[7] = BSK_BE3C_SRB: Viability Assessment in the BioMAP Diversity Plus: BE3C Assay (AID 2283028); conditions: primary human bronchial epithelial cells
How it was run: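 Human primary bronchial epithelial cells were exposed to test chemicals for 24 h. Total protein in parallel cultures was then measured by staining with 0.1% sulforhodamine B after 10% TCA fixation, with absorbance read at 560 nm. Activity was fitted bidirectionally against DMSO.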

[8] = read-out: Thrombomodulin, THBD (gene 7056); assay: BSK_3C_Thrombomodulin: BioMAP Diversity Plus: 3C Assay for Thrombomodulin Biomarker Activity (AID 2283029); conditions: primary human endothelial cells (HUVEC); actives raise or lower the signal
How it was run: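 Endothelial cells from umbilical vein are dosed with test chemical and incubated 24 h. Thrombomodulin is then quantified by ELISA, with DMSO serving as negative control and activity baseline.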

[9] = read-out: Urokinase-type plasminogen activator receptor (uPAR), PLAUR (gene 5329); assay: BSK_4H_uPAR: BioMAP Diversity Plus: 4H Assay for Urokinase-type plasminogen activator receptor (uPAR) Biomarker Activity (AID 2283030); conditions: primary human endothelial cells (HUVEC); actives raise or lower the signal
How it was run: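 Primary human umbilical vein endothelial cells were exposed to chemical for 24 h before cell-surface uPAR was quantified by ELISA. Activity was fitted bidirectionally against the DMSO negative control baseline.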

[10] = read-out: Vascular endothelial growth factor receptor 2 (Homo sapiens) (UniProt P35968); assay: BSK_4H_VEGFRII: BioMAP Diversity Plus: 4H Assay for Vascular endothelial growth factor receptor 2 (VEGFR2) Biomarker Activity (AID 2283031); conditions: primary human endothelial cells (HUVEC); actives raise or lower the signal
How it was run: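 Primary human umbilical vein endothelial cells in the BioMAP 4H system were dosed with test chemical, and 24 h later VEGFRII was measured by ELISA. Activity was fitted bidirectionally against DMSO as negative control and baseline.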

[11] = read-out: Human Leukocyte Antigen - DR isotype (HLADR), HLA-DRA (gene 3122); assay: BSK_BE3C_HLADR: BioMAP Diversity Plus: BE3C Assay for Human Leukocyte Antigen - DR isotype (HLADR) Biomarker Activity (AID 2283032); conditions: primary human bronchial epithelial cells; actives raise or lower the signal
How it was run: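 Chemicals are dosed onto BE3C bronchial epithelial cultures of human origin and left 24 h. HLA-DR is then measured by ELISA, and the endpoint is fitted in both directions using DMSO as the activity baseline.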

[12] = read-out: Vascular cell adhesion molecule 1 (VCAM1), VCAM1 (gene 7412); assay: BSK_4H_VCAM1: BioMAP Diversity Plus: 4H Assay for Vascular cell adhesion molecule 1 (VCAM1) Biomarker Activity (AID 2283033); conditions: primary human endothelial cells (HUVEC); actives raise or lower the signal
How it was run: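 Chemicals are added to primary human umbilical vein endothelial cells. After 24 h, VCAM-1 levels are measured by ELISA. Values come from bidirectional fitting referenced to DMSO.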

[13] = read-out: Interferon-gamma inducible Protein 10 (IP10), CXCL10 (gene 3627); assay: BSK_BE3C_IP10: BioMAP Diversity Plus: BE3C Assay for Interferon-gamma inducible Protein 10 (IP10) Biomarker Activity (AID 2283034); conditions: primary human bronchial epithelial cells; actives raise or lower the signal
How it was run: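 IP-10 quantified by ELISA serves as the endpoint. Cells: primary human bronchial epithelium, read 24 h after compound addition. Activity is derived by bidirectional fitting with DMSO as negative control.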

[14] = read-out: Transforming growth factor beta 1 (TGFb1), TGFB1 (gene 7040); assay: BSK_BE3C_TGFb1: BioMAP Diversity Plus: BE3C Assay for Transforming growth factor beta 1 (TGFb1) Biomarker Activity (AID 2283036); conditions: primary human bronchial epithelial cells; actives raise or lower the signal
How it was run: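 Bronchial epithelial primary cells are treated with test chemical, then TGF-b1 is quantified by ELISA after 24 hours. Values derive from bidirectional fitting against DMSO, with cytotoxicity checked by SRB staining in parallel cultures.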

[15] = read-out: Plasminogen activator inhibitor-1 (PAI1), SERPINE1 (gene 5054); assay: BSK_BE3C_PAI1: BioMAP Diversity Plus: BE3C Assay for Plasminogen activator inhibitor-1 (PAI1) Biomarker Activity (AID 2283037); conditions: primary human bronchial epithelial cells; actives raise or lower the signal
How it was run: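 Values derive from bidirectional fitting against DMSO baseline of PAI-1 levels, measured by ELISA in human bronchial epithelial cells 24 h after compound addition.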

[16] = read-out: Urokinase-type plasminogen activator receptor (uPAR), PLAUR (gene 5329); assay: BSK_BE3C_uPAR: BioMAP Diversity Plus: BE3C Assay for Urokinase-type plasminogen activator receptor (uPAR) Biomarker Activity (AID 2283039); conditions: primary human bronchial epithelial cells; actives raise or lower the signal;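 note: uPAR protein level measured by ELISA on the cells; cells exposed to compound for one day before measurement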
How it was run: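 Steps: dose human primary bronchial epithelial cells, incubate 24 h, measure uPAR by ELISA, then fit gain- or loss-of-signal response bidirectionally relative to DMSO.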

[17] = read-out: Pselectin, SELP (gene 6403); assay: BSK_4H_Pselectin: BioMAP Diversity Plus: 4H Assay for Pselectin Biomarker Activity (AID 2283026); conditions: primary human endothelial cells (HUVEC); actives raise or lower the signal
How it was run: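 Endothelial primary cells (human umbilical vein) are dosed, incubated 24 h, and assayed for surface P-selectin by ELISA; responses in either direction are fitted relative to the DMSO negative control.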

[18] = read-out: Matrix Metallopeptidase 1 (MMP1), MMP1 (gene 4312); assay: BSK_BE3C_MMP1: BioMAP Diversity Plus: BE3C Assay for Matrix Metallopeptidase 1 (MMP1) Biomarker Activity (AID 2283024); conditions: primary human bronchial epithelial cells; actives raise or lower the signal
How it was run: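 MMP1 signal, measured by ELISA after a 24 h chemical exposure of human primary bronchial epithelial cells, is analysed with bidirectional fitting using DMSO as negative control.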

Measured: AC50

c1ccc2c(c1)-c1ccc3ccc4cccc5cc-2c1c3c45
active: [5] 4.52 µM | [9] 10 µM | [11] 2.57 µM | [12] 3.53 µM
not listed: [17] | [18]
inactive: all other assays above

CCCCCCCC1CCCC1=O (stereo not given)
active: [1] 25.2 µM | [4] 32.9 µM | [5] 37.8 µM | [17] 32.8 µM | [9] 30.7 µM | [11] 30.7 µM | [12] 31.5 µM | [13] 33.5 µM | [14] 36.6 µM | [15] 36.6 µM
inactive: [2] | [6] | [7] | [8] | [10] | [16]

O=C(O)C(F)(F)OC(F)(F)C(F)(F)OC(F)(F)C(F)(F)C(F)(F)C(F)(F)F
inactive: [1] | [2] | [4] | [6] | [7] | [8] | [9] | [10] | [12] | [15] | [16]
active: [4] 46 µM | [18] 19.9 µM and 21.3 µM | [11] 21.2 µM and 13.3 µM | [13] 46.8 µM and 41.4 µM

C=C(C)C(N)=O
not listed: [17]
inactive: all other assays above

COC(=O)c1ccc(C(=O)OC)cc1
not listed: [3] | [17] | [18]
inactive: all other assays above

COc1ccccc1NC(=O)CC(C)=O
not listed: [3] | [17]
inactive: all other assays above
